Assay results as given in paper PMC5540273 (PLoS ONE, 2017).

Columns and labels:
Conditions in all cases: concentration: 1 μM, replicates: in singlicate; n = 1
PDGFRB = system: PDGFRB
PDPK1 = system: PDPK1
PFTAIRE2 = system: PFTAIRE2
PFTK1 = system: T1, PFTK1
T1 construct: gene CDK14

PHKG1 = system: PHKG1
PHKG2 = system: PHKG2
PIK3C2B = system: PIK3C2B
PIK3C2G = system: PIK3C2G
PIK3CA = system: PIK3CA
PIK3CB = system: PIK3CB
PIK3CD = system: PIK3CD
PIK3CG = system: PIK3CG
PIK4CB = system: T2, PIK4CB
T2 construct: gene PI4KB

PIKFYVE = system: PIKFYVE
PIM1 = system: PIM1
PIM2 = system: PIM2
PIM3 = system: PIM3
PIP5K1A = system: PIP5K1A
PIP5K1C = system: PIP5K1C
PIP5K2B = system: PIP5K2B
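Note: KINOMEscan kinase panel screen.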

SMILES | %Inh (PDGFRB) [%] | %Inh (PDPK1) [%] | %Inh (PFTAIRE2) [%] | %Inh (PFTK1) [%] | %Inh (PHKG1) [%] | %Inh (PHKG2) [%] | %Inh (PIK3C2B) [%] | %Inh (PIK3C2G) [%] | %Inh (PIK3CA) [%] | %Inh (PIK3CB) [%] | %Inh (PIK3CD) [%] | %Inh (PIK3CG) [%] | %Inh (PIK4CB) [%] | %Inh (PIKFYVE) [%] | %Inh (PIM1) [%] | %Inh (PIM2) [%] | %Inh (PIM3) [%] | %Inh (PIP5K1A) [%] | %Inh (PIP5K1C) [%] | %Inh (PIP5K2B) [%]
FC(F)(F)c1ccc(-c2nn3ncccc3c2-c2ccnc(Nc3cccc(C(F)(F)F)c3)n2)cc1 [GW828205] | 9 | 0 | 0 | 48 | 9 | 0 | 0 | 0 | 0 | 0 | 0 | 0 | 0 | 0 | 12 | 17 | 32 | 53 | 0 | 0
O=C(NCCCN1CCCC1=O)c1cnc(NCc2cc(Cl)ccc2Cl)nc1NC1CCNCC1 | 0 | 7 | 0 | 7 | 0 | 1 | 0 | 0 | 0 | 0 | 0 | 7 | 0 | 30 | 0 | 0 | 4 | 0 | 12 | 0
Cl.c1ccc(Cn2ncc3cc(Nc4ncnc5ccccc45)ccc32)cc1 [GW273749] | 0 | 0 | 20 | 14 | 0 | 0 | 16 | 0 | 0 | 7 | 0 | 3 | 0 | 0 | 0 | 0 | 1 | 0 | 11 | 10
Clc1cccc(-c2nc(Nc3ccncc3)c3ccccc3n2)c1 [GW873004] | 12 | 4 | 0 | 0 | 0 | 0 | 0 | 0 | 0 | 0 | 0 | 0 | 0 | 61 | 4 | 11 | 0 | 22 | 33 | 0
Fc1ccc(-c2ncn(CCCNCc3ccccc3)c2-c2ccncc2)cc1 | 24 | 6 | 0 | 0 | 0 | 16 | 1 | 31 | 3 | 0 | 3 | 4 | 24 | 2 | 10 | 23 | 28 | 0 | 0 | 12
COc1ccc(NC(=O)c2ccc(-c3cc(-c4nnc(C)o4)ccc3C)cc2)cc1 [GW595885] | 47 | 0 | 0 | 5 | 3 | 0 | 0 | 0 | 0 | 0 | 0 | 0 | 0 | 13 | 0 | 0 | 0 | 7 | 1 | 10
Cn1cc(-c2ccc3c(c2)CCN3C(=O)Cc2cccc(C(F)(F)F)c2)c2c(N)ncnc21 [GSK2606414] | 55 | 6 | 18 | 0 | 6 | 0 | 0 | 2 | 0 | 0 | 0 | 0 | 6 | 0 | 0 | 0 | 0 | 0 | 0 | 0
Nc1n[nH]c2nnc(-c3ccccc3)cc12 [SB-517389] | 5 | 0 | 17 | 24 | 0 | 1 | 0 | 0 | 0 | 0 | 0 | 0 | 8 | 0 | 8 | 0 | 0 | 0 | 0 | 18
CC(C)N1CCC(n2cnc(-c3ccc(F)cc3)c2-c2ccnc(N)n2)CC1 [SB-223132] | 0 | 5 | 0 | 2 | 28 | 0 | 0 | 0 | 0 | 0 | 0 | 7 | 0 | 10 | 29 | 22 | 10 | 54 | 49 | 0
CC(C)(C)OC(=O)NC1CCCN(c2cc(-c3ccc4c(N)n[nH]c4c3)nc(N)n2)C1 (centres unmarked) [GSK2286096] | 14 | 84 | 18 | 0 | 0 | 0 | 0 | 0 | 0 | 0 | 0 | 19 | 1 | 0 | 9 | 0 | 5 | 0 | 7 | 19
